Measured values taken from the supplement of paper PMC10849652.
Targets with a hit are over-represented here; the source holds about 7,900 in all. About 0.6% of all pairs of compound and target were hits. Values without a mark were called inactive.

compound: COC1=CC=C(C=C1)CN2C=CC3=C2C=C(C=C3)C(=O)NO; test: log2 fold change, soluble protein after heating vs DMSO (PISA); higher = thermal stabilisation; K562 cells, 10 uM, 30 min; active = over 0.2 and 3.5 SD of the protein, either way, in both replicates (recomputed)
In short: (§1)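 K562 cells at 2×10^6 cells/mL were exposed to 10 μM compound for 30 min, then aliquots were heated for 3 min across 48°C-58°C, pooled, and extracted in PBS containing 0.5% NP-40 at 4°C. The supernatant after 21,000xg for 90 min was taken as soluble protein and measured by TMTpro 16plex LC-MS/MS with channel sums equalised. Thermal stability is reported relative to control samples, with values from duplicates. Fold changes are given on a log2 scale.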

Chain of UniProt Q15904 (Q15904 whole entry, looked up): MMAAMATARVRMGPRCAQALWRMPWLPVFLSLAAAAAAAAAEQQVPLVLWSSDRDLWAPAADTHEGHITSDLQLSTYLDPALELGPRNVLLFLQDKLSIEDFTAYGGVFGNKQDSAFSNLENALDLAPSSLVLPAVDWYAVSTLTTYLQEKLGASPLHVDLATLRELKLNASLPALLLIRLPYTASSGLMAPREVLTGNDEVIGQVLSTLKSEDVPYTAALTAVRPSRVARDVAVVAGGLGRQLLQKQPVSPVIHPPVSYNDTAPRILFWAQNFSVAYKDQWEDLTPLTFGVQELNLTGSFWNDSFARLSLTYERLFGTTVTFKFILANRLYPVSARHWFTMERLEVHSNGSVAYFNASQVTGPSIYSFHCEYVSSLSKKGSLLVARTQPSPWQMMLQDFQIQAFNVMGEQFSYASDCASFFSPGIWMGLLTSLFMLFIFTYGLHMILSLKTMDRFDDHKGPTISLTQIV
Chain of UniProt O95573 (O95573 whole entry, looked up): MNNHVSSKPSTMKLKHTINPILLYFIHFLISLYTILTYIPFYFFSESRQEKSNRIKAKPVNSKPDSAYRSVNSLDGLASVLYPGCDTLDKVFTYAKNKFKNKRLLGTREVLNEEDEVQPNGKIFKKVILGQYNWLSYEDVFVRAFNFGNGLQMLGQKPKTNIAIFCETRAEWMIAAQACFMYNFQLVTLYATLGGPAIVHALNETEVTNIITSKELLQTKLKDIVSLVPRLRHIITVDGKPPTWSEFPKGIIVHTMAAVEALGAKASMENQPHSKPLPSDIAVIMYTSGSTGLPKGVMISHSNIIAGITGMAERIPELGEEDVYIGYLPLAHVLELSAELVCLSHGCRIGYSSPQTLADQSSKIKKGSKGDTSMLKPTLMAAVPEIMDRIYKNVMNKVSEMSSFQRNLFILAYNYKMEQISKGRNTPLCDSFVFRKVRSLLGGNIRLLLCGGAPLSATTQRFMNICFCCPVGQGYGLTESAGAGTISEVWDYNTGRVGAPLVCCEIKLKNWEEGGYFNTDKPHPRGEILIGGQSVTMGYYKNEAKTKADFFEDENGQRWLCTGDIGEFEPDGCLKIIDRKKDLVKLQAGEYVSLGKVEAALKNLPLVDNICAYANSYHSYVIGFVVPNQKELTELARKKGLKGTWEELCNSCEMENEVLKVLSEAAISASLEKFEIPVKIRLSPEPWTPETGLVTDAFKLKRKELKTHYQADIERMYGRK
Chain of UniProt Q9BRQ8 (Q9BRQ8 whole entry, looked up): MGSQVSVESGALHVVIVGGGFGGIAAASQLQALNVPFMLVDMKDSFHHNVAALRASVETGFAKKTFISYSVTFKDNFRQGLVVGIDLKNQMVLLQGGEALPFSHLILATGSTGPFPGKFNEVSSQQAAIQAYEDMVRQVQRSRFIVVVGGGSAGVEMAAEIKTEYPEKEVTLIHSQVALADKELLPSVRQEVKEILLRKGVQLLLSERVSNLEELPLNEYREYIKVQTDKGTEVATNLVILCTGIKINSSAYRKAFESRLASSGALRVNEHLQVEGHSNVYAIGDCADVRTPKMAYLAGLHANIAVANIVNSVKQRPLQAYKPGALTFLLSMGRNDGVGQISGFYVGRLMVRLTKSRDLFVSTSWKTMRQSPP
Chain of UniProt Q9UKG1 (Q9UKG1 whole entry, looked up): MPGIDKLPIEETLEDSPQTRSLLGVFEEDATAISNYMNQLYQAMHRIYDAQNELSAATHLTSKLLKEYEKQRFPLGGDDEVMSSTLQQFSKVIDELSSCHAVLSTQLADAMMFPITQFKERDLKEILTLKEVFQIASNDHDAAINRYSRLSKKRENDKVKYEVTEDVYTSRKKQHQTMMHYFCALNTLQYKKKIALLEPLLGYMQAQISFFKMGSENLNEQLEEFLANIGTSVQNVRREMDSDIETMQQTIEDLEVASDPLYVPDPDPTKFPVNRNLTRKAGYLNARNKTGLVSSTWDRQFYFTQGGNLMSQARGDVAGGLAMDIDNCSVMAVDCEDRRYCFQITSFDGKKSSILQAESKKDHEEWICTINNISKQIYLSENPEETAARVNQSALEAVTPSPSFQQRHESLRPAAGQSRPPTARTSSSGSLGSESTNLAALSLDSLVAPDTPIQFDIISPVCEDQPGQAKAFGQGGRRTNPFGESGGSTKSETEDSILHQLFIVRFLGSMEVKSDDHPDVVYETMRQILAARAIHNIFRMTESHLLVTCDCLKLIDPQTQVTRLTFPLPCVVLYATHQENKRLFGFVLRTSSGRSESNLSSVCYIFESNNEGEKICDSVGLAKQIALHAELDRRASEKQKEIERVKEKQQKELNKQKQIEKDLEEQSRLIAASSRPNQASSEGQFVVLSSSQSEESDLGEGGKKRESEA
Chain of UniProt O15254 (O15254 whole entry, looked up): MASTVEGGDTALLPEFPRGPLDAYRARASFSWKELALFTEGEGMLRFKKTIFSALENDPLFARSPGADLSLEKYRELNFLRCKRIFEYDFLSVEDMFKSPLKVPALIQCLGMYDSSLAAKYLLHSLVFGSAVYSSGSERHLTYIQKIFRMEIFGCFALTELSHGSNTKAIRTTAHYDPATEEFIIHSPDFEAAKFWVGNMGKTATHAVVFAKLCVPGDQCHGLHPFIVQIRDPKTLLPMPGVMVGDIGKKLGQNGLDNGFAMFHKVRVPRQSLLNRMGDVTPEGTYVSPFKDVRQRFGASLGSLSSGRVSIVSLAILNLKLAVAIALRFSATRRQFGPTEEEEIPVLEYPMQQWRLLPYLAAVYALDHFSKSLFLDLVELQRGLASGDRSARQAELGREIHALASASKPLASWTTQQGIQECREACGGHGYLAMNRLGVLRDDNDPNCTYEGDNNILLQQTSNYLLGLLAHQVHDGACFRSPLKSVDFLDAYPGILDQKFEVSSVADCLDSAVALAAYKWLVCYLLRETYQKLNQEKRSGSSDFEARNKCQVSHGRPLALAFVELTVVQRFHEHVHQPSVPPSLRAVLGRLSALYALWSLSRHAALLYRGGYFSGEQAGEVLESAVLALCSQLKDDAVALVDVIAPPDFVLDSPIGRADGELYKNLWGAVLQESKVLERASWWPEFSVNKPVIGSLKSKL
Chain of UniProt P40616 (P40616 whole entry, looked up): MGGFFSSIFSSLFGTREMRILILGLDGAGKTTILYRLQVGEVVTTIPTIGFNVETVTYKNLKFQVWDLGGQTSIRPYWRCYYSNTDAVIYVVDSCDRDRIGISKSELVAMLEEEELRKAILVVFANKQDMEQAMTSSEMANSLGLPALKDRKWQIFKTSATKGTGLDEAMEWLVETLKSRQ
Chain of UniProt P53367 (P53367 whole entry, looked up): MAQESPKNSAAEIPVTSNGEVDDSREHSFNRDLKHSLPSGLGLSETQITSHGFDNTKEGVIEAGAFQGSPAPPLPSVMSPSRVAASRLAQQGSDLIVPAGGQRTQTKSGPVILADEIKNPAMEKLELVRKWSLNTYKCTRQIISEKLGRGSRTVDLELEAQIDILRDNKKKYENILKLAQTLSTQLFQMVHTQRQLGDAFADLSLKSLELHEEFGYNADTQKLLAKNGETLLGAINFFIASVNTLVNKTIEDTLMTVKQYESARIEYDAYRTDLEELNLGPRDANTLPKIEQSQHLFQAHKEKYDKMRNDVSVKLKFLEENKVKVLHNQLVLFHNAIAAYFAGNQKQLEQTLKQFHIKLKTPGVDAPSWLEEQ
Chain of UniProt P49189 (P49189 whole entry, looked up): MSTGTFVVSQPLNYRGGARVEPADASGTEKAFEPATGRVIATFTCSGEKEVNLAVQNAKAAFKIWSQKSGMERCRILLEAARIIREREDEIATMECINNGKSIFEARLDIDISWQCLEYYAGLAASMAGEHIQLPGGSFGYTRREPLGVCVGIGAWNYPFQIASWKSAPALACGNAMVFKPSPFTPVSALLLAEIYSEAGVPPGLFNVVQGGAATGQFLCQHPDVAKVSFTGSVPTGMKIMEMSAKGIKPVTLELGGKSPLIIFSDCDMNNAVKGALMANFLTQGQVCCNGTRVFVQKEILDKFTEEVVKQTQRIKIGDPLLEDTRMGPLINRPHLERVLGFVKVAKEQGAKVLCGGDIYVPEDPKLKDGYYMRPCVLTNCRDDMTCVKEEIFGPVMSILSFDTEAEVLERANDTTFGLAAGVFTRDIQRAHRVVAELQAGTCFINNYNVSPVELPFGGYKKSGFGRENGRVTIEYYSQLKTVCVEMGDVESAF
Chain of UniProt Q16864 (Q16864 whole entry, looked up): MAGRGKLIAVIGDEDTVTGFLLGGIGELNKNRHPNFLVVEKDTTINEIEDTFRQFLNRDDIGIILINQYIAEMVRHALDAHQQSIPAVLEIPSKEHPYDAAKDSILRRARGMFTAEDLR
Chain of UniProt Q14137 (Q14137 whole entry, looked up): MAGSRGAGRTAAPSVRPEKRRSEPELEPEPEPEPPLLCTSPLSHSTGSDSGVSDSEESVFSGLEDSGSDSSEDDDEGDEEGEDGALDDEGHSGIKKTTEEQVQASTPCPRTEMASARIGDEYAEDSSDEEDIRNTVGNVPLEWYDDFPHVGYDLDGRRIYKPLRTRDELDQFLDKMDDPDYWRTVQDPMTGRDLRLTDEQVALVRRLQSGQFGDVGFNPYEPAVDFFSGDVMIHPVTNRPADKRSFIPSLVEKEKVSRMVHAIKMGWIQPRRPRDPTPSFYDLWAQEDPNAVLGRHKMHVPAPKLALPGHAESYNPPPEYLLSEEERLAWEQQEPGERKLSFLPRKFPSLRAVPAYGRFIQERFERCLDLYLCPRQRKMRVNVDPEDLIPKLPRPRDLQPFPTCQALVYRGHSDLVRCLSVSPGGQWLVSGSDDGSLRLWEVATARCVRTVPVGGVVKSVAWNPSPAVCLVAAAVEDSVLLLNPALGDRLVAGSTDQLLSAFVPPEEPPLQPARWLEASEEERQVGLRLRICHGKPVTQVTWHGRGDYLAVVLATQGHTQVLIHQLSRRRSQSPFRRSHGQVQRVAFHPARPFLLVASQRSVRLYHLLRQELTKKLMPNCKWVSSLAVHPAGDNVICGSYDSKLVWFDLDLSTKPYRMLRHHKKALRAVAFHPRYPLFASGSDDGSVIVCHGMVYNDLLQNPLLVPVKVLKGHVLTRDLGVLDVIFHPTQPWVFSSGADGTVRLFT

In order of falling log2 fold change:
1. ARFIP1 (UniProt P53367)  0.354
2. ACOX3 (UniProt O15254)  0.138
3. ATP6V1F isoform 2 (UniProt Q16864)  0.126
4. ACSL3 (UniProt O95573)  0.126
5. ADRM1 (UniProt Q16186)  0.088
6. ACTR1B (UniProt P42025)  0.084
7. ATP1B3 (UniProt P54709)  0.082
8. ARGLU1 (UniProt Q9NWB6)  0.066
9. ATF7 isoform 6 (UniProt P17544)  0.04
10. ANXA5 (UniProt P08758)  0.033
11. ANGEL1 (UniProt Q9UNK9)  0.024
12. AAR2 (UniProt Q9Y312)  0.022
13. BTAF1 (UniProt O14981)  0.018
14. ATG9A (UniProt Q7Z3C6)  0.008
15. ATP23 (UniProt Q9Y6H3)  0.003
16. ADH5 (UniProt P11766)  -0.002
17. ACAD9 (UniProt Q9H845)  -0.005
18. ALDH9A1 isoform 3 (UniProt P49189)  -0.006
19. ARL1 (UniProt P40616)  -0.007
20. ALDH2 (UniProt P05091)  -0.011
21. ACSL1 (UniProt P33121)  -0.014
22. ALG11 (UniProt Q2TAA5)  -0.018
23. AIFM2 (UniProt Q9BRQ8)  -0.019
24. ATP9B (UniProt O43861)  -0.019
25. APPL1 (UniProt Q9UKG1)  -0.024
26. AP4S1 (UniProt Q9Y587)  -0.039
27. AGPAT5 (UniProt Q9NUQ2)  -0.043
28. AGAP3 isoform 4 (UniProt Q96P47)  -0.051
29. AARS2 (UniProt Q5JTZ9)  -0.053
30. BOP1 (UniProt Q14137)  -0.059
31. BCCIP isoform 2 (UniProt Q9P287)  -0.059
32. ATP6AP1 (UniProt Q15904)  -0.099
33. ACO2 (UniProt Q99798)  -0.101
34. AFG1L (UniProt Q8WV93)  -0.17

With AKR1C2 (UniProt P52895) the log2 fold change was 0.706 (active).

compound: CON(C)C(=O)N1N=C(c2cc(F)ccc2F)S[C@@]1(CCCN)c1ccccc1 [filanesib]; test: as above
In short: as §1

In order of falling log2 fold change:
1. ATF7 isoform 6 (UniProt P17544)  0.417
2. AKR1C2 (UniProt P52895)  0.259
3. AGAP3 isoform 4 (UniProt Q96P47)  0.24
4. ARGLU1 (UniProt Q9NWB6)  0.207
5. ATP9B (UniProt O43861)  0.192
6. ATP6V1F isoform 2 (UniProt Q16864)  0.162
7. BOP1 (UniProt Q14137)  0.161
8. AAR2 (UniProt Q9Y312)  0.111
9. ATP1B3 (UniProt P54709)  0.073
10. APPL1 (UniProt Q9UKG1)  0.069
11. BCCIP isoform 2 (UniProt Q9P287)  0.05
12. ACTR1B (UniProt P42025)  0.044
13. ACOX3 (UniProt O15254)  0.042
14. AP4S1 (UniProt Q9Y587)  0.029
15. ADRM1 (UniProt Q16186)  0.008
16. BTAF1 (UniProt O14981)  -0.006
17. AIFM2 (UniProt Q9BRQ8)  -0.025
18. ANXA5 (UniProt P08758)  -0.033
19. ALG11 (UniProt Q2TAA5)  -0.038
20. ALDH9A1 isoform 3 (UniProt P49189)  -0.04
21. ACSL3 (UniProt O95573)  -0.045
22. ARFIP1 (UniProt P53367)  -0.049
23. ADH5 (UniProt P11766)  -0.053
24. ATP6AP1 (UniProt Q15904)  -0.064
25. ACAD9 (UniProt Q9H845)  -0.069
26. ACSL1 (UniProt P33121)  -0.08
27. ACO2 (UniProt Q99798)  -0.081
28. ATP23 (UniProt Q9Y6H3)  -0.082
29. ATG9A (UniProt Q7Z3C6)  -0.113
30. ALDH2 (UniProt P05091)  -0.142
31. AGPAT5 (UniProt Q9NUQ2)  -0.153
32. ARL1 (UniProt P40616)  -0.155
33. AARS2 (UniProt Q5JTZ9)  -0.159
34. AFG1L (UniProt Q8WV93)  -0.239
